Experimental data from PubChem BioAssay (NCI).
About 79,000 compounds went through this panel and 15% of them were active in at least one assay; those are over-represented in the sample as a whole. No stated cut-off is given here; in the data, active means growth inhibition above about 70%; inactive means the rest.

Columns and labels:
[1] = NCI Yeast Anticancer Drug Screen. Data for the rad50 strain (AID 155);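 further: 0% = growth of vehicle-only cultures of the same strain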; settings: S. cerevisiae rad50 strain growth inhibition; at 50.0 µM; stronger effect = higher value
Summary of the method: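 Inhibition values express reduced yeast growth in compound-treated cultures relative to vehicle-treated controls.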

[2] = NCI Yeast Anticancer Drug Screen. Data for the mec2-1 strain (AID 157); settings: S. cerevisiae mec2-1 strain, at 50.0 µM, stronger effect = higher value
Summary of the method: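 Mutant yeast (mec2-1) grown with compound; growth inhibition relative to vehicle control reported.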

[3] = NCI Yeast Anticancer Drug Screen. Data for the sgs1 mgt1 strain (AID 161);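 further: 0% = growth of cultures given vehicle only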; settings: S. cerevisiae sgs1 mgt1 strain, at 50.0 µM, stronger effect = higher value
Summary of the method: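 Percent growth inhibition was derived by comparing compound-exposed mutant yeast with vehicle-exposed cultures. The strain carries alterations in DNA damage repair.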

[4] = NCI Yeast Anticancer Drug Screen. Data for the cln2 rad14 strain (AID 165);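 further: 0% = growth equal to vehicle treated cultures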; settings: S. cerevisiae cln2 rad14 strain, at 50.0 µM, stronger effect = higher value
Summary of the method: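 Readout is yeast growth inhibition versus vehicle-treated controls, using a strain with cln2 and rad14 alterations exposed to compound.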

[5] = NCI Yeast Anticancer Drug Screen. Data for the bub3 strain (AID 167); settings: S. cerevisiae bub3 mutant strain, at 50.0 µM, stronger effect = higher value
Summary of the method: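 Steps: expose the mutant yeast strain to compound; grow alongside vehicle-treated cultures; measure growth; express inhibition against the vehicle cultures.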

[6] = NCI Yeast Anticancer Drug Screen. Data for the mlh1 rad18 strain (AID 175); settings: S. cerevisiae mlh1 rad18 strain growth inhibition; at 50.0 µM; stronger effect = higher value
Summary of the method: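 Genetically defined yeast (DNA repair-deficient) exposed to compounds; growth inhibition determined relative to vehicle.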

Measured: growth inhibition

CC(=O)OCC1OC(n2c(C)c(N=Nc3ccc(C)cc3)c(C)c(C#N)c2=S)C(OC(C)=O)C(OC(C)=O)C1OC(C)=O (stereo not given)
inactive: [1] -8.05% | [2] -14.4% | [3] 11.9% | [4] 2.65% | [5] -10.8% | [6] -2.75%

O=[N+]([O-])c1ccc(SC2=NCCCN2)c(Cl)c1
inactive: [1] 36.7% | [2] -0.55% | [3] 33.9% | [4] 11.1% | [5] 32.6% | [6] 26.1%

c1ccc(SC(Sc2ccccc2)=C2CCC2)cc1
inactive: [1] 9.7% | [2] -8.1% | [3] 10.4% | [4] 14.8% | [5] 18% | [6] -6.35%

CC1CCCCC1(O)C(C(=O)O)c1ccccc1 (stereo not given)
inactive: [1] -8.1% | [2] -9.85% | [3] 0.3% | [4] -1.95% | [5] -22% | [6] -29.6%

CC(=O)NNc1nc(C)c(C(=O)/C=C/c2ccccc2Cl)s1
inactive: [1] 37.5% | [2] 16.1% | [3] 17.4% | [4] 19.4% | [5] 23.1% | [6] 43.5%

CC1CCN(C(=O)c2cc(Nc3ccnc4cc(Cl)ccc34)ccc2O)CC1
inactive: [1] -2.05% | [2] -3.4% | [3] -6.65% | [4] -4.35% | [5] -3.9% | [6] 7.6%

CCCCCCCCN(c1ccc(C(=O)NC(CCC(=O)OCC)C(=O)OCC)cc1)S(=O)(=O)c1ccc(C)cc1 (stereo not given)
inactive: [1] -14.6% | [2] -4.5% | [3] -18.9% | [4] -24.6% | [5] -3.6% | [6] -12.2%

NC(=O)CC(Nc1ncc2c(n1)-c1ccccc1OC2)C(=O)O (stereo not given)
inactive: [1] 37.6% | [2] -16.4% | [3] -10.5% | [4] 9.95% | [5] -45.8% | [6] -53.8%

Cc1c(/C=N/NC(=O)c2ccc(Cl)cc2)c(=O)n(-c2ccccc2)n1C
inactive: [1] -43% | [2] -20.9% | [3] -53.4% | [4] -32.4% | [5] -52% | [6] -65.2%

COc1ccc(COc2ccc([N+](=O)[O-])cc2)cc1
inactive: [1] -12.2% | [2] 5% | [3] -4.45% | [4] -9% | [5] -13.9% | [6] -2.25%

CC(=O)NNc1nc(C)c(C(=O)NNC(=O)C(=O)Nc2ccc(C)c(C)c2)s1
inactive: [1] 8.7% | [2] -1.2% | [3] -6.05% | [4] 4.8% | [5] 20.9% | [6] -1.45%

CN(C)c1ccc(-c2nc(N)nc3c2CCCC3)cc1
inactive: [1] -12.7% | [2] -12.2% | [3] -13.3% | [4] 22.4% | [5] -6% | [6] -34.2%

COc1ccc(-c2cc(=O)c3c(OC)cccc3o2)c(OC)c1OC
inactive: [1] -8.9% | [2] -12.7% | [3] -3.5% | [4] 0.95% | [5] -11.2% | [6] 9.8%

O=C(O)C(CCc1cccc(Cl)c1)C(=O)O
inactive: [1] 8.1% | [2] -13.8% | [3] -0.85% | [4] 2.15% | [5] 4.35% | [6] -11.6%

CCOC(=O)C1CC(=O)NC(N)=N1 (stereo not given)
inactive: [1] -12.6% | [2] -29.4% | [3] -13.6% | [4] -7.95% | [5] -8.2% | [6] -14.2%

C=C/C=C1\CCOC1=O
inactive: [1] 1.15% | [2] -5.9% | [3] 2.85% | [4] -3.05% | [5] 3.1% | [6] -10.6%

CC(Nc1cccc(Cl)c1)S(=O)(=O)O (stereo not given)
inactive: [1] 8.05% | [2] 5.7% | [3] -8% | [4] 26.4% | [5] 2% | [6] -0.25%

O=C(Nc1nc2ncn(CCI)c2c(=O)[nH]1)c1ccccc1
inactive: [1] -8.3% | [2] 6.55% | [3] 6.1% | [4] -1.4% | [5] 6.7% | [6] -14.3%

CCOc1ncc(C(O)c2ccc(C)cc2)c(OCC)n1 (stereo not given)
inactive: [1] -1.05% | [2] -11.1% | [3] -3.75% | [4] -52.6% | [5] 1.4% | [6] -9.8%

CCOc1cc([N+](=O)[O-])c(OCC)cc1Cl
inactive: [1] -24.6% | [2] -53.5% | [3] -19.9% | [4] 11% | [5] -17.6% | [6] -29.6%

CC(=O)C(Cc1ccccc1)(Cc1ccccc1)C(C)=O
inactive: [1] 3.3% | [2] -0.95% | [3] -8.3% | [4] 7.45% | [5] 1.35% | [6] 2%

O=C(c1cccnc1)c1cc(-c2ccccn2)c(=O)n2ccccc12
inactive: [1] 0.7% | [2] 1.95% | [3] -13.6% | [4] -1.05% | [5] -15.8% | [6] -36.6%

CCOc1ccc(/C=C2/NC(=S)N(CN3CCCCC3)C2=O)cc1
inactive: [1] 5.25% | [2] -28.7% | [3] 25.1% | [4] -18.9% | [5] -1.5% | [6] 24.6%

COc1ccc(C(=CC2=CC(=O)C3=C(CCCC3)C2=O)c2ccc(OC)cc2)cc1
inactive: [1] 19.8% | [2] -4.25% | [3] -4.6% | [4] -3.7% | [5] 0.55% | [6] 7.2%

Cn1c(=O)c2c(nc(N/N=C/c3ccccc3C(=O)O)n2C)n(C)c1=O
inactive: [1] -14.2% | [2] -3.15% | [3] -7.9% | [4] 12.3% | [5] -66.5% | [6] -15.3%

C/C(=C/c1ccccc1)OC(=O)c1ccccc1
inactive: [1] 25.7% | [2] 4.55% | [3] 10.8% | [4] -1.85% | [5] 26.4% | [6] 36.2%

C/C(Cl)=C/CC1(C)CCCC(C)(C)CC1=O (stereo not given)
inactive: [1] 6.4% | [2] 7.4% | [3] 1.5% | [4] 2.05% | [5] 1.85% | [6] -10.3%

CC1=C(C)CP(=O)(c2ccccc2)C1
inactive: [1] 16.6% | [2] -5.2% | [3] -0.7% | [4] -8.65% | [5] -3.9% | [6] -35.4%

CCOc1ccc(NC(=O)C(=O)CC(=O)c2sc(NNC(C)=O)nc2C)cc1
inactive: [1] -21.1% | [2] 2.95% | [3] 17.5% | [4] 14.4% | [5] 5.4% | [6] -8%

c1cc2c3c(c1)CCC3CCC2 (stereo not given)
inactive: [1] -50.1% | [2] -48% | [3] -50.9% | [4] 12.8% | [5] -35% | [6] -4.85%

Oc1c(CN2CCOCC2)cc(CN2CCOCC2)cc1CN1CCOCC1
inactive: [1] 7.7% | [2] 0.5% | [3] -5.4% | [4] 2.2% | [5] 6.6% | [6] 6.55%

OC(c1ccncc1)(c1ccc(Cl)cc1)c1cccs1 (stereo not given)
inactive: [1] 6.35% | [2] 11.2% | [3] 6.95% | [4] -5.2% | [5] 21.4% | [6] 7.7%

CC1(C)OB(O)OC1(C)C
inactive: [1] -10.4% | [2] 12.7% | [3] -35.2% | [4] 14.6% | [5] -0.9% | [6] -9.7%

COC(=O)CCN(CCC(=O)OC)C1CC1
inactive: [1] -23.4% | [2] -14.3% | [3] -13.4% | [4] 19.6% | [5] 3.75% | [6] -20.4%

C(=C\c1nc2ncccn2n1)/c1ccccc1
inactive: [1] 16.4% | [2] -2.75% | [3] 6.55% | [4] -20.9% | [5] 4.6% | [6] -14.3%

Cc1cc(C)c(NC(=O)c2cc(C(=O)O)c(C(=O)Nc3c(C)cc(C)cc3C)cc2C(=O)O)c(C)c1
inactive: [1] 8.7% | [2] 2.5% | [3] -15.6% | [4] -7.1% | [5] 2.5% | [6] -1.55%

COC(=O)C1(C)CCCC2(C)C3CCC(C(C)C)CC3CCC12 (stereo not given)
inactive: [1] 24.9% | [2] -12.8% | [3] 20.1% | [4] -12.6% | [5] -5.9% | [6] 8.65%

Cc1cccc(NC(C(=O)O)c2ccccc2)c1 (stereo not given)
inactive: [1] -13.8% | [2] 8.8% | [3] -12.8% | [4] -65.2% | [5] 26.1% | [6] 5.45%

COc1cc(OC)c(C(=O)c2ccccc2N)c(OC)c1
inactive: [1] -3.2% | [2] -0.35% | [3] -1.5% | [4] 6.55% | [5] -8.45% | [6] 9.4%

Cc1cc(C(=O)O)cc(C)c1N(C)Cc1cnc2nc(N)nc(N)c2n1
inactive: [1] 5.6% | [2] -11.8% | [3] 0.25% | [4] 20.7% | [5] 17.4% | [6] -5%
